The source of these data is PubChem BioAssay (Tox21).

Assay [1] is described as follows: Nuclear factor erythroid 2-related factor 2/antioxidant responsive element (Nrf2/ARE) small molecule agonists: qHTS cell viability counter screen in human keratinocytes (AID 1919968; active = well fitted curve in the direction sought with a large enough effect in the repeat runs; an effect the other way counts as inactive or inconclusive; also: nearly all actives have a fitted effect of over 55% in size). In short, it runs like this:
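Stably transfected HaCaT (KeratinoSens), 1,500/well. Test agents in DMSO were applied for 23 h, 37 C/5% CO2. CellTiter-Fluor was incubated 1 h before the fluorescence read.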
(In general: qHTS replaces the single test concentration by a dilution series.)

Assay [2] can be described thus: Nuclear factor erythroid 2-related factor 2/antioxidant responsive element (Nrf2/ARE) small molecule agonists: luciferase reporter gene qHTS assay in human keratinocytes (AID 1919969). Also: nearly all actives have a fitted effect of over 35% in size. A general note: A reporter such as luciferase makes a cellular process visible.
Assay [3] deals with Gonadotropin-releasing hormone receptor (Homo sapiens) (UniProt P30968). In words: Human gonadotropin-releasing hormone receptor (GnRHR) small molecule agonists, calcium flux assay in GnRHR-HEK293 cells (AID 1920063). Also: nearly all actives have a fitted effect of over 35% in size. In short, it runs like this: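 Stable human GnRHR HEK293 line. 18 h plating, then calcium dye for 1 h at 37 C. Agonist-mode compound addition from DMSO stocks; fluorescence monitored 3 min.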
On the technique in general: Calcium assays in cells follow changes in intracellular calcium, usually with a dye or a luminescent sensor.

For assay [4], the target named is KiSS-1 receptor (Homo sapiens) (UniProt Q969F8). The assay is described as follows: Human kisspeptin (KISS1R) small molecule agonists, calcium flux assay in KISS1R-HEK293 cells (AID 1920064; active = well fitted curve in the direction sought with a large enough effect in the repeat runs; an effect the other way counts as inactive or inconclusive). In short, it runs like this:
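After overnight (18 h) culture at 37 C/5% CO2, human KISS1R-HEK293 cells received calcium dye for 1 h, then test compound; emission at 540 nm (excitation 480 nm) was tracked for 3 min.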

Assay [5] in a line: G protein-coupled receptor (GPCR) small molecule agonists, calcium flux assay: HEK293 wild type cell line counter screen (AID 1920065). Summed up:
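Following 18 h incubation at 37 C/5% CO2, plates got calcium dye for 1 h; compounds, ATP or DMSO were then pinned in and fluorescence followed kinetically (480/540 nm).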

Assay [6] in a line: p53 small molecule agonists, cell-based qHTS assay with human liver microsomes: qHTS cell viability counter screen (AID 1963579). Also: nearly all actives have a fitted effect of over 45% in size. In short, it runs like this:
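Viability of p53RE-bla cells is measured as CellTiter-Glo luminescence following a 16 h, 37 C incubation with compound, liver microsomes from human donors and NADPH.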

Assay [7] in a line: p53 small molecule agonists, cell-based qHTS assay with rat liver microsomes: qHTS cell viability counter screen (AID 1963580). Also: nearly all actives have a fitted effect of over 45% in size. In short, it runs like this: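 Rat liver microsome (0.5 mg/mL final) and NADPH (0.5 mg/mL final) co-incubation with compounds for 16 h at 37 C on HCT-116 p53RE-bla cells; cytotoxicity taken from intracellular ATP luminescence.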
The target in assay [8] is 5-hydroxytryptamine receptor 2A (Homo sapiens) (UniProt P28223). In words: 5-hydroxytryptamine receptor 2A (HTR2A) small molecule antagonists, cell-based qHTS assay (AID 1963586). Also: nearly all actives have a fitted effect of over 45% in size. Also: potency is read from the fitted curve at half-maximal effect. In short, it runs like this:
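CHO cells stably expressing human HTR2A were plated for 18 h at 37 C, then loaded with calcium dye for 1 h. Compounds were preincubated 5 min at room temperature before DOI (4 nM solution) was added. Kinetic fluorescence was read for 3 min.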

For assay [9] the target is unchanged. The assay is described as follows: 5-hydroxytryptamine receptor 2A (HTR2A) small molecule agonists, cell-based qHTS assay (AID 1963587). Also: nearly all actives have a fitted effect of over 30% in size. Also: potency is read from the fitted curve at half-maximal effect. In short, it runs like this:
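Kinetic calcium-flux fluorescence (2 min, 1 sec intervals) after compound addition in agonist mode. HTR2A-CHO cells were cultured 18 h, then dye-loaded 1 h at 37 C.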

The target in assay [10] is Muscarinic acetylcholine receptor M1 (Homo sapiens) (UniProt P11229). The assay is described as follows: Cholinergic receptor muscarinic 1 (CHRM1) small molecule antagonists, cell-based qHTS assay (AID 1963588). Also: nearly all actives have a fitted effect of over 40% in size. Also: potency is read from the fitted curve at half-maximal effect. In short, it runs like this:
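Compounds were tested at 15 concentrations in three independent runs. Dye-loaded CHRM1-CHO cells were exposed 5 min at room temperature before stimulation by acetylcholine added at 50nM. Intracellular calcium was read kinetically on FDSS for 3 min.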

Assay [11] has the same target. The assay is described as follows: Cholinergic receptor muscarinic 1 (CHRM1) small molecule agonists, cell-based qHTS assay (AID 1963589). Also: nearly all actives have a fitted effect of over 35% in size. Summed up:
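Kinetic fluorescence (1 s intervals) of calcium-sensitive dye in human M1 CHO cells after compound addition; cells pre-incubated 18 h at 37 C/5% CO2 and dye-loaded 1 h.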

Assay [12] in a line: cAMP Responsive Elements (CRE) small molecule agonists, cell-based qHTS assay (AID 1963590). Summed up: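 Test agents in DMSO were incubated 3 h at 37 C/5% CO2 with CRE-bla HEK 293T cells seeded 18 h earlier; LiveBLAzer B/G FRET substrate was added and read after 2 h at room temperature.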
Assay [13] in a line: cAMP Responsive Elements (CRE) small molecule antagonists, cell-based qHTS assay (AID 1963591; active = well fitted inhibition curve with a large enough effect in the signal ratio in the repeat runs, not every such curve was filed as active; the % refers to the signal ratio). In short, it runs like this:
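Reporter line CRE-bla HEK 293T in dialyzed-FBS DMEM; cells preincubated 18 h, treated 3 h with compound plus NKH477 (0.25 uM final); LiveBLAzer FRET, 2 h RT.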

Assay [14] concerns the target Beta-2 adrenergic receptor (Homo sapiens) (UniProt P07550). In words: Adrenergic beta2 receptor (ADRB2) small molecule antagonists, cell-based qHTS assay (AID 1963592). Also: series mostly up to about 92 µM; nearly all actives have a fitted effect of over 50% in size. In short, it runs like this:
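Assay format: CHO-ADRB2 cells, 18-20hr seeding at 37C/5% CO2, then compound plus 1nM isoproterenol agonist mix for 0.5hr RT. Homogeneous time-resolved fluorescence cAMP detection after 1hr, expressed as 665/615 nm ratio.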

Assay [15] has the same target. In words: Adrenergic beta2 receptor (ADRB2) small molecule agonists, cell-based qHTS assay (AID 1963593).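 Also: CHO cells stably overexpressing human ADRB2.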 In short, it runs like this:
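CHO cells stably over-expressing ADRB2 were plated overnight at 37C, then dosed with compounds plus a stimulation mix containing 100uM IBMX and 25uM Ro-20-1724 for 0.5hr at room temperature. cAMP was measured by HTRF competition, 1hr.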

Assay [16] has as its target D(2) dopamine receptor (Homo sapiens) (UniProt P14416). In words: Dopamine D2 receptor (DRD2) small molecule agonists, cell-based qHTS assay (AID 1963594). Also: nearly all actives have a fitted effect of over 35% in size. Summed up: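 cAMP accumulation in DRD2-HEK293 cells measured by HTRF after 1 h detection; compounds added 10 min before NKH477 (200nM […]) forskolin-analogue stimulation, 30 min at room temperature, with Ro20-1724 present at 0.1 mM final.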

Assay [17] has the same target. In words: Dopamine D2 receptor (DRD2) small molecule antagonists, cell-based qHTS assay (AID 1963595; active = well fitted inhibition curve with a large enough effect in the signal ratio in the repeat runs, with a control signal flat; the % refers to the signal ratio). In short, it runs like this:
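Human DRD2 antagonist qHTS measuring cAMP by HTRF. The cells are exposed to compound for 10 min, then to NKH477 (200 nM) and quinpirole (12 nM) for 30 min at RT, with Ro20-1724 (0.1 mM) present throughout.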

Assay [18] in a line: p53 small molecule agonists, cell-based qHTS assay: qHTS cell viability counter screen (AID 1963581). Also: nearly all actives have a fitted effect of over 45% in size. Summed up:
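qHTS counter screen: 16 h compound exposure at 37 C of p53RE-bla HCT-116 cells (4,000 per well, seeded 5 h prior), cell viability by ATP luminescence.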

A short description of assay [19]: p53 small molecule agonists, cell-based qHTS assay (AID 1963582; active = well fitted activation curve with a large enough effect in the signal ratio in the repeat runs, not every such curve was filed as active; the % refers to the signal ratio). In short, it runs like this:
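Measured: fluorescence from cleaved LiveBLAzer substrate. System: p53RE-bla cells, 16 h compound treatment at 37 C, 2 h substrate step at room temperature.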

Records with an inconclusive call do not appear. The source made the active and inactive calls. Unless noted, calls follow the shape of the full dose curve.

5-hydroxytryptamine receptor 2A (Homo sapiens), sequence (P28223 whole entry, looked up): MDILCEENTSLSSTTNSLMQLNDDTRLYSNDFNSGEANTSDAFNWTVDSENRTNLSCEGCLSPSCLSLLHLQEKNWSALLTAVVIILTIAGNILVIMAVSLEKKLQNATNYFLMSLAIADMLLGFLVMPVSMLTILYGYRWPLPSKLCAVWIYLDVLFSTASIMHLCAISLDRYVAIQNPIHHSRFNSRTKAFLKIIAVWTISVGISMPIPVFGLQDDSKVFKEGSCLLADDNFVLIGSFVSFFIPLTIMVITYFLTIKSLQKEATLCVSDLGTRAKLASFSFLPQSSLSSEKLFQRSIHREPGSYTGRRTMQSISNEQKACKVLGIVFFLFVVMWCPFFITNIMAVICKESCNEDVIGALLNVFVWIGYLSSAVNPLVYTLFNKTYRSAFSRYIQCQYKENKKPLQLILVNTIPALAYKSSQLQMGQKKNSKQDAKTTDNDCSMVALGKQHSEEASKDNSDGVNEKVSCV
Muscarinic acetylcholine receptor M1 (Homo sapiens), sequence (P11229 whole entry, looked up): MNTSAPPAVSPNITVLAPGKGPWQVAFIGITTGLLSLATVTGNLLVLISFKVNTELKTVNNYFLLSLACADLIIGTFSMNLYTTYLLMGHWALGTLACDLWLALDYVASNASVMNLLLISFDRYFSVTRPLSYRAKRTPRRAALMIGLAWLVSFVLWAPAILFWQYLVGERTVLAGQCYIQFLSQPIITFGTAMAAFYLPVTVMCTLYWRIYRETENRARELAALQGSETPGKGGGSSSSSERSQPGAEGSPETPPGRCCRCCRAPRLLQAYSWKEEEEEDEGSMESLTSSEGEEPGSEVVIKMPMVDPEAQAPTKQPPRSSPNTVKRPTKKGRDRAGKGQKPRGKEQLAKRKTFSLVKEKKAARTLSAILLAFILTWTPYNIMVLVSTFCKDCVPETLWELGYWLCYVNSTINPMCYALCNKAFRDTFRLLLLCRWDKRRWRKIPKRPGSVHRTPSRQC
Gonadotropin-releasing hormone receptor (Homo sapiens), sequence (P30968 whole entry, looked up): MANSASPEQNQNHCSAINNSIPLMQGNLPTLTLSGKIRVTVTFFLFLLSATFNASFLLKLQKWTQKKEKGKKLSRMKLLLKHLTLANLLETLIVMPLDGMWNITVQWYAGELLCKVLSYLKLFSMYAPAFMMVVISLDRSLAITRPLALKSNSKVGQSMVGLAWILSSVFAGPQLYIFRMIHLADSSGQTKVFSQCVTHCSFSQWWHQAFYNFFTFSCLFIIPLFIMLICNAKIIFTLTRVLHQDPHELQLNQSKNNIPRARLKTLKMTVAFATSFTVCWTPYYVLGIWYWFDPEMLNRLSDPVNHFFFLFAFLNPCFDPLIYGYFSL
KiSS-1 receptor (Homo sapiens), sequence (Q969F8 whole entry, looked up): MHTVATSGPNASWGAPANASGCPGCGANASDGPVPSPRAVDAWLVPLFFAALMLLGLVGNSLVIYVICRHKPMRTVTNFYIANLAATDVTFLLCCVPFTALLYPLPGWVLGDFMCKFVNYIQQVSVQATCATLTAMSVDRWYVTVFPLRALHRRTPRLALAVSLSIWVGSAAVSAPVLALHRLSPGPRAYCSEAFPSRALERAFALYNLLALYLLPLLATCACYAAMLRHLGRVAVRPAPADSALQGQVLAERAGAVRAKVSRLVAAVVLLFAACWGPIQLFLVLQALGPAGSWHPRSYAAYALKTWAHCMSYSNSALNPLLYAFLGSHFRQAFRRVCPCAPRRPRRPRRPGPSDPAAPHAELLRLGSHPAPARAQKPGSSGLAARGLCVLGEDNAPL
D(2) dopamine receptor (Homo sapiens), sequence (P14416 whole entry, looked up): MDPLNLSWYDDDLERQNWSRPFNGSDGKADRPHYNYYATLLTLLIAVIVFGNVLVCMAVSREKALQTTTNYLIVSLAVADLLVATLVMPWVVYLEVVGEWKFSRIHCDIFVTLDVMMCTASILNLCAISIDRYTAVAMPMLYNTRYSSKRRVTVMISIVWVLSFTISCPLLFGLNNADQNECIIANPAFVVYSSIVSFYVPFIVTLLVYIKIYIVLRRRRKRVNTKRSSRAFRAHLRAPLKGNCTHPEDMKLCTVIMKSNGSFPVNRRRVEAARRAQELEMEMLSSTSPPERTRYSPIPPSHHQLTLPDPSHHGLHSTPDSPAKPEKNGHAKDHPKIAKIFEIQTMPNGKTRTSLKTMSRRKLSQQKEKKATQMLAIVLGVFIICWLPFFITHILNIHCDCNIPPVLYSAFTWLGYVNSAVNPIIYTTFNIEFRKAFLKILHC
Beta-2 adrenergic receptor (Homo sapiens), sequence (P07550 whole entry, looked up): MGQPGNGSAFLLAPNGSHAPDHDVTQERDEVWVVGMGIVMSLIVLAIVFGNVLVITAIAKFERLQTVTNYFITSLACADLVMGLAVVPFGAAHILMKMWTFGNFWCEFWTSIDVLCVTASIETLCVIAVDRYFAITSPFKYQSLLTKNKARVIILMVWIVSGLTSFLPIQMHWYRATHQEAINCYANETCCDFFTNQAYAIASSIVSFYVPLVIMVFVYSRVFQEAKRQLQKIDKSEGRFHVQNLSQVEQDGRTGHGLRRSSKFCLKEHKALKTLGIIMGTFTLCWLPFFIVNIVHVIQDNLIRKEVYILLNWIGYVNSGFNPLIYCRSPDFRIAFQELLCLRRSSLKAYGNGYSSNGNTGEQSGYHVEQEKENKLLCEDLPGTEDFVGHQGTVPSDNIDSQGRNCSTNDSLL

`Cc1cc(C(F)(C(F)(F)F)C(F)(F)F)ccc1NC(=O)c1cccc(I)c1C(=O)NC(C)(C)CS(C)(=O)=O`: the Potency entry in assay [1], in assay [2], in assay [3], in assay [4], in assay [5] and in assay [6] was “inactive” each time. Moreover, the Potency result in assay [7], in assay [8], in assay [9], in assay [10], in assay [11] and in [12] was “inactive” each time. Further, the Potency result in [13], in assay [14], in assay [15], in assay [16] and in [17] was “inactive” each time.
Turning to `COc1cc(C[C@@H](C)N)c(OC)cc1C`, the Potency result in [1], in [2], in [3], in [4], in assay [5] and in [7] was “inactive” throughout. In addition, the Potency entry in assay [18], in assay [10], in assay [11], in assay [12], in [13] and in assay [17] was “inactive” in each case. For the same compound, the Potency in assay [8] is 1.3 nM (active); in assay [9] it was 10.5 nM (active).
As for `CCOP(=S)(OCC)Oc1cc(C)nc(N(CC)CC)n1`, the Potency entry in assay [1], in assay [2], in [3], in assay [4], in assay [5] and in [6] was “inactive” throughout. Moreover, the Potency entry in [19], in [9], in assay [10], in [14], in [15] and in assay [17] was “inactive” in each case.
As to `O=c1[nH]c2ccccc2o1`, the Potency entry in assay [1], in [2], in assay [3], in assay [4], in [5] and in assay [7] was “inactive” throughout. Further, the Potency entry in assay [18], in [8], in [9], in assay [10], in [11] and in assay [12] was “inactive” throughout. In addition, the Potency result in assay [13], in assay [14], in assay [16] and in assay [17] was “inactive” throughout.
On to `CCC(Cl)CCl` (stereo unspecified), for which the Potency result in assay [1], in assay [2], in [3], in [4], in assay [5] and in assay [6] was “inactive” throughout. In addition, the Potency result in assay [18], in assay [8], in assay [9], in assay [11], in assay [12] and in assay [13] was “inactive” each time. Further, the Potency result in assay [14], in assay [15], in [16] and in assay [17] was “inactive” in each case.
As to `CCC(C)(C)c1cc(-n2nc3ccccc3n2)c(O)c(C(C)(C)CC)c1`, the Potency result in [1], in assay [2], in assay [3], in assay [4], in assay [5] and in assay [7] was “inactive” throughout. Also, the Potency entry in assay [18], in [8], in [11], in assay [12], in [13] and in [14] was “inactive” in each case. Besides, the Potency result in [15], in assay [16] and in [17] was “inactive” throughout. Further, in assay [10], the Potency was 95.6 nM (active).
